Source: PubChem BioAssay (NCATS)
Inconclusive results are not listed. The source made the active and inactive calls. Calls follow the shape of the dose curve; as a rule, active = well fitted curve in the direction sought with a large enough effect; inconclusive = small, poorly fitted or top-dose-only effect, or another doubt; inactive = no such curve, though single readings can be large; an effect the other way counts as inactive or inconclusive.

Assays:
[1] = target: Calcium and integrin-binding protein 1 (Homo sapiens) (UniProt Q99828); test: Primary qHTS for Identification of Calcium Integrin Binding Protein 1 (CIB1) Competitor (AID 1508620);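 also: GST tagged CIB1 binding a fluorescein labelled alphaIIb integrin peptide tracer; top concentration of the series differs between compounds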
Sequence of Calcium and integrin-binding protein 1 (Homo sapiens) (Q99828 whole entry, looked up): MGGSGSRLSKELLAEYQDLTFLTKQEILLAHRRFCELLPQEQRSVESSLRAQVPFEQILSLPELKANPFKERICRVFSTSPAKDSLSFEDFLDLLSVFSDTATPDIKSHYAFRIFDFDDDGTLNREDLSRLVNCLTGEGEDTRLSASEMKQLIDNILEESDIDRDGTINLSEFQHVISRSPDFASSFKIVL
Outline: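 Fluorescence polarization competition: GST-tagged CIB1 (1 uM final) preincubated with compound 15 min at room temperature, then FITC-labelled alphaIIb peptide (100 nM final) added. After 15 min at room temperature, polarization read at Ex 480/Em 540.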

[2] = Primary qHTS for inhibitors of nuclear receptor binding SET domain protein 2 (NSD2) in an isogenic RCH-ACV NSD2 p.E1099K mutant (9B) (AID 1645876); also: nearly all actives have a fitted effect of over 70% in size
[3] = Primary qHTS for inhibitors of nuclear receptor binding SET domain protein 2 (NSD2) in an RCH-ACV wild type WT cells (2C) (AID 1645877); also: nearly all actives have a fitted effect of over 70% in size
% is scaled to controls: 0 for no effect and ±100 for the full control effect.

C=C1C(OC(C)=O)CCC2(C)CCC(C(C)(C)O)CC12 (centres undefined)
inactive: Potency [1] | Potency [2] | Potency [3]

CC(C)C(O)(CO)CCO[C@@H]1O[C@H](CO[C@H]2OC[C@](O)(CO)[C@H]2O)[C@@H](O)[C@H](O)[C@H]1O (some centres undefined)
inactive: Potency [1] | Potency [2] | Potency [3]

O=C(OC[C@H]1O[C@@H](Oc2ccccc2CO)[C@H](O)[C@@H](O)[C@@H]1O)c1ccccc1
inactive: Potency [1] | Potency [2] | Potency [3]

C=C1CC2C3(C)C=CC(=O)OC(C)(C)C3CC(OC(C)=O)C2(C)C2C(=O)OC(C)C(=O)C12C (centres undefined)
inactive: Potency [1] | Potency [2] | Potency [3]

C/C=C(/C)C(=O)OC1CC(C)(C)CC2C3=CCC4C5(C)CCC(OC6OC(C)C(OC7OC(C(=O)O)C(O)C(OC8OC(CO)C(O)C(O)C8OC8OC(CO)C(O)C(O)C8O)C7O)C(O)C6O)C(C)(C)C5CCC4(C)C3(C)C(OC(=O)/C=C/C=C/C=C/CCC)C(OC(C)=O)C12CO (centres undefined)
inactive: activity change, negative = inhibition [1] 0.802% [at 12.4 µM] | activity change, negative = viability loss [2] -8.21% [at 9.23 µM] | activity change, negative = cell killing [3] -14.8% [at 9.23 µM]

C/C=C/C=C/C=C/C(=O)OC1C=C2C(O)OC(=O)[C@]2(O)[C@@]2(C)CCCC(C)(C)[C@H]12 (some centres undefined)
inactive: Potency [1] | Potency [2] | Potency [3]

COC(=O)C1=COC(OC2OC(CO)C(O)C(O)C2O)C2C(C)C(OC(=O)/C=C/c3ccc(O)cc3)C(O)C12 (centres undefined)
inactive: Potency [1] | Potency [2] | Potency [3]

COC(=O)C1=CO[C@@H](O[C@@H]2O[C@H](CO)[C@@H](O)[C@H](O)[C@H]2O)[C@H]2[C@@H]1[C@H](O)[C@H](O)[C@]2(C)O
inactive: Potency [1] | Potency [2] | Potency [3]
